High-throughput results as filed in PubChem BioAssay.
A selection: hits, their analogues and other compounds. The true share with any hit is near 3.7%.
CHT inh: inhibits the human high affinity choline transporter | Q9GZV3 | CHT-expressing cells, membrane potential dye, choline response; stronger effect = lower value | B-score at 10 µM | 310,000 compounds, 0.86% hits | AID 488975;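 active = B-score over 3 SD under the library average, and starting fluorescence ratio not unusually high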;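 also: choline stimulus applied at its EC90 after an EC20 pre-addition; B-score computed on integrated fluorescence ratio after choline addition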
GPR7 antag: human neuropeptides B/W receptor 1 antagonism; 290,000 compounds, 1.1% hits; GPR7-expressing cells, fluorescence antagonist assay; P48145; inhibition, % at 4.4 µM; in the data active = inhibition above about 16%, passing the limit was not always enough;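 also: cells stimulated with the agonist NPW; 0% = agonist with vehicle and 100% = vehicle without agonist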
ANO1 block: blocks the mouse calcium-activated chloride channel TMEM16A | HEK293 TMEM16A/YFP iodide influx fluorescence, ionomycin | AID 588511 | Q8BHY3 | 310,000 compounds, 1.2% hits | normalized B-score (activity score, 25-100; higher = stronger inhibition) at 10 µM;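 active = ratio plate-corrected score three or more library SD toward inhibition, starting fluorescence score within five deviations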;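 also: score derived from kinetic fluorescence span divided by baseline fluorescence per well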
Kir21 block: Kir2.1 (mouse) channel inhibition | P35561 | HEK293-Kir2.1, FluxOR thallium flux fluorescence; stronger effect = lower value | B-score at 10 µM | 310,000 compounds, 0.85% hits;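 active = fluorescence ratio B-score at or below minus 3 SD of library scores, with starting-brightness B-score within 2 SD, cut at about -4.2 in these data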;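 also: channel flux triggered by added potassium and thallium sulfate stimulus; B-score of peak minus minimum fluorescence over baseline after thallium stimulus; more negative B-score means stronger Kir2.1 block with less thallium influx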
Target sequence (P35561 whole entry, looked up): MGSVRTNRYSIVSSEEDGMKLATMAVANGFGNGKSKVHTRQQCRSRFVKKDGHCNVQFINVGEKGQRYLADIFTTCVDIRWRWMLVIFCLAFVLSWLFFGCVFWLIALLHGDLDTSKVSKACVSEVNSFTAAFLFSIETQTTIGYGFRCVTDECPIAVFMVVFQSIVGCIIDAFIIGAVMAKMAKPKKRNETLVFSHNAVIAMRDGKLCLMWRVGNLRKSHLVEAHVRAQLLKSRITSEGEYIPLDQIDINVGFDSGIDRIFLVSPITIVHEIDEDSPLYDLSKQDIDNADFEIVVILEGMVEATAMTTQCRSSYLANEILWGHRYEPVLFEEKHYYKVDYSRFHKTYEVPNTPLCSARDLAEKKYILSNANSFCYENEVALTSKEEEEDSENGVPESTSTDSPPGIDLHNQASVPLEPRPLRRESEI
CHT PAM: human CHT allosteric activation | Q9GZV3 | CHT-expressing cells, membrane potential dye, choline EC20; stronger effect = higher value; LV-AA mutant CHT in HEK293 cells | 310,000 compounds, 0.49% hits | AID 488977 | B-score at 10 µM;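 active = initial fluorescence not abnormally high and integrated response B-score, plate-corrected, over 3 SD above library mean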
ANO1 activ: activates or potentiates the mouse TMEM16A chloride channel | 340,000 compounds, 0.3% hits | HEK293 TMEM16A/YFP-H148Q/I152L, iodide quench fluorescence; stronger effect = lower value | AID 623877 | Q8BHY3 | B-score at 10 µM;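 active = fluorescence-ratio B-score plate-corrected deviation score at least 3 library SD below zero, with starting fluorescence score within 5 deviations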;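 also: channel opened by trigger with iodide after compound preincubation; score built on the fluorescence ratio of max minus min over baseline; more negative score means more quench and so TMEM16A activation or potentiation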
Active calls of the source: *; i = inactive; x = no result shown.

SMILES	CHT inh	GPR7 antag	ANO1 block	Kir21 block	CHT PAM	ANO1 activ
Cc1cc(C)cc(NC(=O)C2CCN(c3nccs3)CC2)c1	i	3	i	0.36	i	-14*
CN(C)c1nc(NCc2ccccc2)nc(SCC(=O)Nc2ccccc2)n1	i	-1	i	0.04	i	i
COc1ccc(-c2nn(-c3ccccc3)cc2C(=O)NC2CCCCC2C)cc1 (stereo not drawn)	i	x	i	-0.41	i	i
CCN1CCN(Cc2ccc(NC(=O)Nc3ccc(SC)cc3)cc2)CC1	i	-3	i	-4.8*	i	i
COc1cccc(C(=O)NCCS(=O)(=O)N2CCC(C)CC2)c1	i	x	i	-0.37	i	i
CCCCCCC(C)n1cc(C(C)=O)c(=O)[nH]c1=O (stereo not drawn)	i	-1	100*	0.76	i	i
C=CCOc1ccccc1CN(C(=O)CCl)c1ccc2c(c1)OCO2	i	-5	i	-4.2*	i	i
Cc1cccc(/C=C/C(=O)c2cc(Br)ccc(=O)c2O)c1	i	-1	25*	0.95	i	i
Clc1cc(Br)ccc1NCc1cccnc1	i	-5	i	-0.5	i	i
CCOc1ccc(S(=O)(=O)N2CCN(C(=O)C3CCC3)CC2)cc1	i	x	i	-0.45	i	i
CCCCc1ccc(NC(=S)NCc2cccs2)cc1	i	5	100*	-0.73	i	i
COCCCNC(CC(=O)Nc1cc(C)cc(C)c1)C(=O)O (stereo not drawn)	i	x	i	-0.06	i	i
CC(C)(Sc1ccc(CCN(CCCCC2CCCCC2)C(=O)NC2CCCCC2)cc1)C(=O)O	i	x	100*	x	i	i
CN1CCCC(OC(=O)c2cc(Cl)cc(Cl)c2)C1 (stereo not drawn)	i	-10	i	-4.3*	i	i
CCCCCOc1ccc(Br)cc1CSC(=N)N	x	72*	x	-12*	x	-7.7*
O=CNC(n1cnc2c(N3CCOCC3)ncnc21)C(Cl)(Cl)Cl (stereo not drawn)	i	-5	i	-3	i	-7.2*
C/C=C/c1ccc(OCCN2CCc3ccccc3C2)c(OC)c1	i	-16	i	-11*	i	i
Cc1oc2ccc(O)c(CN(C)C)c2c1C(=O)c1ccccc1	i	-5	i	-3.2	i	i
Cc1ccc(C(=O)c2c(C)oc3c2C(=O)C(=O)c2ccccc2-3)cc1	i	13	25*	1.5	i	-18*
CC1C=CCC2C(=O)N(c3ccc(OC(=O)c4ccco4)cc3)C(=O)C12 (stereo not drawn)	i	19*	i	-3.3	i	i
Cc1cc(C)c(S(=O)(=O)NCCCn2ccnc2)cc1C	i	-22	i	-0.1	i	i
CCN=C1S/C(=C\c2ccc(O)c(OCC)c2)C(=O)N1CC	i	-32	i	-5.7*	i	i
CC(OC(=O)c1cccc(S(=O)(=O)Nc2cccc(C(F)(F)F)c2)c1)C(=O)Nc1ccc2c(c1)OCCO2 (stereo not drawn)	i	1	100*	0.97	i	i
COc1cccc(CC2(CO)CCCN(Cc3cn(C)c4ccccc34)C2)c1 (stereo not drawn)	i	10	i	-4.3*	i	i
CS(=O)(=O)c1nc(-c2ccco2)cc(C(F)(F)F)n1	i	15*	i	-0.5	i	x
CN(C1=C(N2CCCCC2)C(=O)c2ccccc2C1=O)c1ccccc1	-5.8*	-3	i	0.21	i	i
CCOc1ccc(-n2cc(-c3ccc(OC)c(OC)c3)[nH]c2=S)cc1	i	-5	i	-0.99	i	i
Cc1ccc(S(=O)(=O)N2[C@@H](c3ccc(Cl)cc3)C(C(=O)O)=CC[C@H]2c2ccc(C(C)C)cc2)cc1	i	x	100*	x	i	i
